The values below come from PubChem BioAssay AID488859 (Sanford-Burnham Center for Chemical Genomics, 2010).

Broadly, the inhibition is how much of the control response was suppressed.

The whole screen tested about 1,400 compounds, of which about 970 (69%) were called active. About 5% were inconclusive and are not listed. No stated cut-off is given here; in the data, active means inhibition above about 45%; inconclusive means no clear call, values can overlap the other calls; inactive means below that. The set was probably picked from earlier hits. A selection follows.

In this experiment the target is Ubiquitin-conjugating enzyme E2 N (Homo sapiens) (UniProt P61088). Briefly: retested blockers of UBC13 chain formation – biochemical, TR-FRET, single concentration, confirmation (AID 488859). Particulars: UBC13 polyubiquitination, at 10 µM, active compounds read high. (In general: In TR-FRET formats the signal depends on donor and acceptor labels being close together.)
Chain of Ubiquitin-conjugating enzyme E2 N (Homo sapiens) (P61088 whole entry, looked up): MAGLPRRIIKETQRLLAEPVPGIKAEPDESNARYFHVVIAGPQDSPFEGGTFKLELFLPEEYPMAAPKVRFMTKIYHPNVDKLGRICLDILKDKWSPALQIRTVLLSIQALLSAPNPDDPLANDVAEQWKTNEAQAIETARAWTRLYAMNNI
As to `CNCC(O)c1cc(F)c(OCc2ccccc2)c(OCc2ccccc2)c1F` (stereo unspecified), the inhibition is 50.4% (active).
